Test in all cases: NCI-60 one-dose screen, 48 h (100 = growth as untreated, 0 = no growth, -100 = all killed)
Common to all, as to details: 10 µM unless noted

Assay [1] relates to NCI-H23 lung.
Assay [2] has as its system NCI-H226 lung.
For assay [3], the system named is NCI-H322M lung.
Assay [4] has as its system HOP-62 NSCLC.
Assay [5] concerns NCI-H460 lung.
For assay [6], the system named is NCI-H522 lung.
The test system of assay [7] is A549/ATCC NSCLC.
In assay [8] the test system is 786-0 renal.
Assay [9] has as its system COLO 205 colon.
Assay [10] deals with DU-145 prostate.
The subject of assay [11] is K-562 leukemia.
The subject of assay [12] is MALME-3M melanoma.
In assay [13] the test system is MDA-MB-231 breast.
Assay [14] deals with RXF 393 renal.
Assay [15] deals with SF-268 CNS.
The test system of assay [16] is SF-295 CNS.
Assay [17] relates to SF-539 CNS.
The subject of assay [18] is UACC-257 melanoma.
In assay [19] the test system is M14 melanoma.

The structures appear in SMILES notation. About 83,000 compounds went through this panel and 20% of them were active in at least one assay; those are over-represented in the sample as a whole.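 In brief: 96-well plates, 48 h treatment, single concentration, percent growth endpoint.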 Unmarked numbers belong to inactive results. Active and inactive are the calls of the source. How the source made its calls: active means growth percent below 10; inactive means the rest.

`CCC1N=C(N)N=C(N)N1c1ccc(Cl)cc1` (configuration not stated): the growth was 89.4% in assay [1]; 96.5% in assay [2]; 90.4% in assay [3]; 102% in assay [4]; 39.1% in [5]; 90.9% in assay [6]. Further, the growth was 38% in assay [7]; 58.6% in assay [8]; 121% in [9]; 105% in assay [10]; 57.1% in [11]; 61.6% in assay [12]. Further, the growth in assay [13] is 99.5%; in assay [14], 89.3%; in [15] it was 77.2%; in assay [16], 88.9%; in assay [17] it was 109%; in [18], 88.1%. Also, in [19], the growth is 79.7%.

Take `Cc1cc(O)ccc1Sc1ccccc1[N+](=O)[O-]`: the growth in assay [1] was 86.2%; in assay [2], 97.2%; in [3] it was 110%; in [4] it was 92.2%; in assay [5], 96.4%; in assay [6] it was 75.9%. In addition, the growth was 84.9% in assay [7]; 107% in [8]; 108% in assay [9]; 96% in assay [10]; 101% in assay [11]; 79.6% in assay [12]. Besides, the growth is 106% in assay [13]; 106% in [14]; 98.4% in assay [15]; 90.1% in assay [16]; 102% in assay [17]; 88.1% in assay [18]. For the same molecule, in [19], the growth was 88.9%.

As for `COc1ccc2nc3ccccc3c(NCc3ccc(Cl)cc3)c2c1`, the growth is 28.3% in [1]; 48.8% in [2]; 24.6% in assay [3]; 42.4% in assay [4]; 12.5% in assay [5]; 34.7% in [6]. Also, the growth was 23.6% in assay [7]; -76.9% (active) in assay [8]; -61.9% (active) in [9]; 21.5% in assay [10]; -30.2% (active) in assay [11]; -81.6% (active) in [12]. The growth in assay [13] is 24.3%; in assay [14], -24.2% (active); in assay [15], 53.5%; in [16], 25.8%; in [17] it was -5.77% (active); in assay [18], -52.2% (active). In assay [19], the growth was -86.1% (active).

On to `O=C1/C(=C/N2N=C(c3ccc(Cl)cc3)CC2c2ccccc2O)SC(=S)N1c1cccc(C(F)(F)F)c1` (configuration not stated), for which the growth is 53.8% in assay [1]; 63.3% in assay [2]; 71.4% in assay [3]; 69.1% in assay [4]; 44.6% in assay [5]; 30.3% in assay [6]. In addition, the growth is 38.6% in assay [7]; 66.4% in [8]; 71.2% in assay [9]; 63.4% in [10]; 42.6% in assay [11]; 79.6% in [12]. The growth was 44% in assay [13]; 67.4% in [14]; 48.1% in [15]; 64.7% in assay [16]; 76.1% in assay [17]; 94.5% in assay [18]. Further, in assay [19], the growth is 48.2%.

Consider `Cc1cccc(N=NC(=S)NNc2cccc(C)c2)c1`, for which the growth in assay [1] is 102%; in assay [2] it was 101%; in assay [3], 101%; in [4], 101%; in assay [5] it was 112%; in assay [6], 95.4%. Besides, the growth in assay [7] is 105%; in [8] it was 111%; in assay [9], 116%; in [10], 122%; in assay [11], 105%; in [12] it was 108%. For the same molecule, the growth was 93.5% in assay [13]; 115% in [14]; 135% in [15]; 104% in assay [16]; 108% in [17]; 105% in [18]. For the same molecule, the growth in [19] is 108%.

`c1coc(CNc2c3ccccc3nc3ccccc23)c1`: the growth in assay [1] was 63.6%; in assay [2], 62.9%; in assay [3], 65%; in assay [4], 69.6%; in assay [5], 56.5%; in assay [6], 47.3%. Moreover, the growth in assay [7] is 61.9%; in assay [8], 65.7%; in assay [9], 35.2%; in [10], 76%; in assay [11], 44.7%; in assay [12], 90.4%. Moreover, the growth is 60.5% in [13]; 61.5% in assay [14]; 85.7% in [15]; 53.9% in assay [16]; 65.9% in assay [17]; 81.7% in [18]. The growth in [19] was 79.7%.

As to `COc1ccc(-c2nn(C(=O)NCCN(C)C)cc2-c2ccncc2)cc1Cl`, the growth is 63.5% in assay [1]; 46.4% in assay [2]; 109% in assay [3]; 16% in assay [4]; 27.4% in assay [5]; 28.2% in assay [6]. Also, the growth in assay [7] was 32.6%; in [8], 34.8%; in assay [9] it was 25.1%; in assay [10], 77.6%; in [11], 16.5%; in assay [12], 53.8%. Also, the growth in [13] was 54.5%; in assay [14], 44.6%; in assay [15], 44.8%; in [16] it was 24%; in [17], 25.6%; in [18] it was 64.4%. Further, the growth in [19] is 45.8%.

Regarding `CCOC(OCC)c1cnc2nc(NC(C)=O)[nH]c(=O)c2n1`, the growth in assay [1] is 102%; in [2] it was 107%; in assay [3] it was 101%; in assay [4], 120%; in assay [5], 104%; in assay [6], 98.8%. For the same molecule, the growth in assay [7] is 99.7%; in assay [8], 97.5%; in [9], 121%; in [10] it was 107%; in [11], 104%; in assay [12] it was 89.8%. Further, the growth in [13] was 104%; in [14], 110%; in assay [15] it was 112%; in [16], 109%; in assay [17] it was 108%; in assay [18] it was 109%. Moreover, the growth in assay [19] was 100%.

Source of the values: PubChem BioAssay (NCI).
